Measured values reported in PubChem BioAssay AID504329 (Southern Research Specialized Biocontainment Screening …, 2011).
In all, about 340,000 compounds went through this assay and about 1,000 (0.29%) were called active. These entries were drawn from the full list. Entries with a potency or affinity are not part of this list. Values without a mark were called inactive. Rule as the data show it: inconclusive = inhibition above about 27% without an active follow-up result; inactive = below that.

Test: H1N1 influenza NS1A inhibitors, functional cell based assay (AID 504329)
Conditions: percent inhibition, at 12.5 µM, stronger effect = higher value
For CCN(CC)C(=O)[C@H]1C[C@H](CC(=O)NCCc2ccccn2)C(=O)N2CCc3c([nH]c4ccc(Cl)cc34)[C@]12C, the inhibition was 15.9%.
Compound O=C(CCC1CCCN(c2ncccn2)C1)NCc1ccccc1F (stereo unspecified) has an inhibition of -9.11%.
Compound O=C1OCc2cc(NC(=O)C34CC5CC(CC(C5)C3)C4)ccc21 has an inhibition of 1.32%.
In the case of O=C(O)c1cccc2c1-c1ccc(Cl)cc1C2=O, the inhibition is reported as -19.9%.
For Nc1ccc2c(c1)C(=O)c1ccc(Cl)cc1-2, the inhibition was -15.2%.
C[C@@H]1Cc2c(O)c(O)cc(O)c2C(=O)O1 showed an inhibition of 3.88%.
CC1CC(=O)c2c(cc3c(-c4c(O)cc(O)c5c(O)c6c(cc45)OC(C)CC6=O)c(O)cc(O)c3c2O)O1 (stereo unspecified) gave an inhibition of 24.8%.
For O=C(CSc1nnc(-c2ccco2)n1CC1CCCO1)NC1CCCC1 (stereo unspecified), the inhibition was 20.3%.
CCOc1ccc2[nH]c3ncccc3c(=O)c2c1 gave an inhibition of 3.05%.
Compound CCOc1ccc(N=Nc2ccc(O)c3ncccc23)cc1 has an inhibition of 4%.
O=C(Nc1cccc(O)c1)c1ccc([N+](=O)[O-])cc1Cl gave an inhibition of -2.66%.
O=C(Nc1ccc([N+](=O)[O-])cc1Cl)c1cc(Cl)ccc1O gave an inhibition of 8.63%.
For Cc1cccc(NS(=O)(=O)c2csc(C(N)=O)c2)c1, the inhibition was 14.1%.
For Cc1cccc(OCCCC(=O)NNC(=O)c2ccc(F)cc2)c1, the inhibition was -5.91%.
COc1ccc(N=Nc2ccc(N)nc2N)cc1 gave an inhibition of 20.4%.
COc1cc(N=Nc2ccc(C(=O)N(C)C)cc2)c(C)cc1N showed an inhibition of 11.5%.
Work on Cn1c(Cn2c(=O)sc3ccccc32)nnc1SCC(=O)NCCc1ccccc1 yielded an inhibition of 1.01%.
CC(=O)c1ccc(NC(=O)COC(=O)c2ccccc2N=Nc2ccc(N(C)C)cc2)cc1 gave an inhibition of 17.2%.
With CN(C)c1ccc(N=Nc2ccccc2C(=O)OCC(=O)Nc2ccccc2C(F)(F)F)cc1 the inhibition was 28.2%.
With CN(C)c1ccc(N=Nc2ccccc2C(=O)OCC(=O)N(C)C2CCCCC2)cc1 the inhibition was 10.8%.
With CN(C)c1ccc(N=Nc2ccccc2C(=O)OCC(=O)N2CCCCCC2)cc1 the inhibition was 28.4%.
Compound CN(C)c1ccc(N=Nc2ccccc2C(=O)OCC(=O)N2CCCC2)cc1 has an inhibition of 22.2%.
Work on CN(C)c1ccc(N=Nc2ccccc2C(=O)OCC(=O)NCC2CCCCC2)cc1 yielded an inhibition of 8.64%.
For COC(=O)c1cc(C(=O)OCC(=O)NC2CCS(=O)(=O)C2)cc([N+](=O)[O-])c1 (stereo unspecified), the inhibition was 6.69%.
In the case of O=C(CCC1CCCN(C(=O)c2ccoc2)C1)NCc1ccccc1F (stereo unspecified), the inhibition is reported as -1.5%.
Compound COc1ccccc1NC(=O)Nc1nc(CC(=O)Nc2ccc(F)cc2)cs1 has an inhibition of -9.19%.
COc1ccccc1NC(=O)Nc1nc(CC(=O)Nc2ccc(OC)c(OC)c2)cs1 gave an inhibition of -0.35%.
O=C(Cn1nnc(-c2ccccc2F)n1)Nc1ccc2c(c1)OCCO2 showed an inhibition of -0.7%.
Work on C[C@H](NC(=O)c1nc[nH]c1C(=O)N1CCc2ccccc2C1)c1ccccc1 yielded an inhibition of -11.5%.
With O=C(COc1ccc(Cl)cc1)N/N=C/c1cccc2cccnc12 the inhibition was 2.4%.
Work on CCOc1ccccc1C=NNC(=O)c1cccc2ccccc12 yielded an inhibition of -22.3%.
With CCOc1ccc(C(=O)Nc2cccc3cccnc23)cc1 the inhibition was -4.15%.
COc1ccc(C(=O)N/N=C/c2cccnc2)cc1 gave an inhibition of -5.94%.
O=C(N/N=C/c1cccc2cccnc12)c1ccccc1O gave an inhibition of 0.6%.
For COc1ccc(C(=O)N/N=C/c2ccc3cccc(O)c3n2)cc1, the inhibition was -2.2%.
Work on CCN(CC)CCNC(=O)/C(=C/c1cn(C)c2ccccc12)NC(=O)c1ccc(OC)c(OC)c1 yielded an inhibition of -22.9%.
With COC(=O)Cc1[nH]nc2c1C(c1cccc(OC)c1OC)C(C#N)=C(N)O2 (stereo unspecified) the inhibition was -3.61%.
Work on CN(c1ccccc1)S(=O)(=O)CS(=O)(=O)N(C)c1ccccc1 yielded an inhibition of -0.79%.
For COc1ccccc1CNC(=O)CCCn1nc(C)n2ccnc2c1=O, the inhibition was -0.77%.
Compound CCCOc1ccc(N2CC(C(=O)Nc3ccc(N4CCOCC4)cc3)CC2=O)cc1 (stereo unspecified) has an inhibition of -0.783%.
CCCC(C)C(=O)Nc1cccc(NC(C)=O)c1 (stereo unspecified) showed an inhibition of -2.06%.
In the case of COc1ccccc1CNC(=O)COC(=O)c1cccc(-n2cnnn2)c1, the inhibition is reported as -6.66%.
Cc1ccc(NC(=O)C2CCCN2C(=O)OCc2ccccc2)c(O)c1 (stereo unspecified) showed an inhibition of 0.49%.
In the case of COc1cc(/C=C2\SC(N)=NC2=O)cc(Cl)c1O, the inhibition is reported as 4.85%.
Compound COc1cc(/C=C2\SC(c3ccc(C)cc3)=NC2=O)cc(OC)c1O has an inhibition of 17.9%.
Work on O=C(CCN1C(=O)c2ccccc2C1=O)NCc1ccccc1 yielded an inhibition of 5.94%.
